Test [1] concerns the target T1, Aurora kinase A (Homo sapiens) (UniProt O14965).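 Note: values are mean percent inhibition.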
T1 sequence (whole entry): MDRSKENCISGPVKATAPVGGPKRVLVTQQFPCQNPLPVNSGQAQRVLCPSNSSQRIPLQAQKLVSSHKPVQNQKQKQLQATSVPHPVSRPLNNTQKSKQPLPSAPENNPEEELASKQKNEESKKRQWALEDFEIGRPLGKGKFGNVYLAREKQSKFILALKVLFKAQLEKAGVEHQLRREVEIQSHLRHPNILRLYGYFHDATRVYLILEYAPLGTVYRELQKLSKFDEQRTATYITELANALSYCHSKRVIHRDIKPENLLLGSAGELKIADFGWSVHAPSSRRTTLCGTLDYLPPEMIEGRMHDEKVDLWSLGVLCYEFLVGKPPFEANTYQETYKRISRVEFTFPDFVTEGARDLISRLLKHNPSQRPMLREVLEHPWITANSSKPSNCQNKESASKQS
As to conditions: at 1 µM.

The target of test [2] is Aurora kinase B (Homo sapiens) (UniProt Q96GD4). As to conditions: at 0.1 µM.
Test [3] shares this target. Conditions: at 1 µM.
Test [4] deals with T2, Aurora kinase C (Homo sapiens) (UniProt Q9UQB9).
T2 sequence (whole entry): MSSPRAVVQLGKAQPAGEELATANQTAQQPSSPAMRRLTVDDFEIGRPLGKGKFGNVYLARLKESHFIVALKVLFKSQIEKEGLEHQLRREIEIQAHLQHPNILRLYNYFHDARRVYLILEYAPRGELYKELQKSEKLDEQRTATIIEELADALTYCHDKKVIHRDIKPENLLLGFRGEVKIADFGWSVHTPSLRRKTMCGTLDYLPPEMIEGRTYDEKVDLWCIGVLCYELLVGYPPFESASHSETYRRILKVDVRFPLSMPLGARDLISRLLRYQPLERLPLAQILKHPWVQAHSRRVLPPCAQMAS
Conditions: at 0.1 µM.

The target of test [5] is T2, Aurora kinase C (Homo sapiens). Conditions: at 1 µM.
Test [6] has as its target Serine/threonine-protein kinase 10 (Homo sapiens) (UniProt O94804). As to conditions: at 0.1 µM.
The target is the same in test [7]. Conditions: at 1 µM.
Test [8] has as its target T3, Mitogen-activated protein kinase kinase kinase kinase 2 (Homo sapiens) (UniProt Q12851).
T3 sequence (whole entry): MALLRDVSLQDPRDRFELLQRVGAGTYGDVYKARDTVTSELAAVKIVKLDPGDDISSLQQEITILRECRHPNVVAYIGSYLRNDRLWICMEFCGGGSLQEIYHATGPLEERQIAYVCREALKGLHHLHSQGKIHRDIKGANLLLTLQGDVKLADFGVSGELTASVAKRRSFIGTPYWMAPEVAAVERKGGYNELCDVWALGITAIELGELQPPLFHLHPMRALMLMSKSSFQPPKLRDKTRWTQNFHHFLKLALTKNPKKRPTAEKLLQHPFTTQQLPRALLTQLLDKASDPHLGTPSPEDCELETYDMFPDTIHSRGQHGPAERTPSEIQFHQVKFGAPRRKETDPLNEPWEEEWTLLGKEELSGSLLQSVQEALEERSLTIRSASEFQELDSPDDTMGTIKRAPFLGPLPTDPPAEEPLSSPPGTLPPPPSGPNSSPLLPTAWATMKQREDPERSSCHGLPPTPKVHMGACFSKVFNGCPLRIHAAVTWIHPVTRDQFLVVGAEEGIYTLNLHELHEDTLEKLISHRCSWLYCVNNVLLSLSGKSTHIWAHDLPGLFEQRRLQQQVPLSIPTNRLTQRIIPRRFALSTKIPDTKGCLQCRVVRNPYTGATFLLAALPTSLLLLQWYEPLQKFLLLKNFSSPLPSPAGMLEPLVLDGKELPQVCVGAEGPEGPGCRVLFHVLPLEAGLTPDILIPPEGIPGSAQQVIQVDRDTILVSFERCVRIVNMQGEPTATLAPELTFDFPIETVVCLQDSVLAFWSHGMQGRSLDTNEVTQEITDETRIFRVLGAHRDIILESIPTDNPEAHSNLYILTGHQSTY
Conditions: at 0.1 µM.

Test [9] addresses T3, Mitogen-activated protein kinase kinase kinase kinase 2 (Homo sapiens). As to conditions: at 1 µM.
The target in test [10] is Mitogen-activated protein kinase kinase kinase kinase 4 (Homo sapiens) (UniProt O95819). As to conditions: at 0.1 µM.
Sequence of Mitogen-activated protein kinase kinase kinase kinase 4 (Homo sapiens) (O95819 2-1239 limits assumed): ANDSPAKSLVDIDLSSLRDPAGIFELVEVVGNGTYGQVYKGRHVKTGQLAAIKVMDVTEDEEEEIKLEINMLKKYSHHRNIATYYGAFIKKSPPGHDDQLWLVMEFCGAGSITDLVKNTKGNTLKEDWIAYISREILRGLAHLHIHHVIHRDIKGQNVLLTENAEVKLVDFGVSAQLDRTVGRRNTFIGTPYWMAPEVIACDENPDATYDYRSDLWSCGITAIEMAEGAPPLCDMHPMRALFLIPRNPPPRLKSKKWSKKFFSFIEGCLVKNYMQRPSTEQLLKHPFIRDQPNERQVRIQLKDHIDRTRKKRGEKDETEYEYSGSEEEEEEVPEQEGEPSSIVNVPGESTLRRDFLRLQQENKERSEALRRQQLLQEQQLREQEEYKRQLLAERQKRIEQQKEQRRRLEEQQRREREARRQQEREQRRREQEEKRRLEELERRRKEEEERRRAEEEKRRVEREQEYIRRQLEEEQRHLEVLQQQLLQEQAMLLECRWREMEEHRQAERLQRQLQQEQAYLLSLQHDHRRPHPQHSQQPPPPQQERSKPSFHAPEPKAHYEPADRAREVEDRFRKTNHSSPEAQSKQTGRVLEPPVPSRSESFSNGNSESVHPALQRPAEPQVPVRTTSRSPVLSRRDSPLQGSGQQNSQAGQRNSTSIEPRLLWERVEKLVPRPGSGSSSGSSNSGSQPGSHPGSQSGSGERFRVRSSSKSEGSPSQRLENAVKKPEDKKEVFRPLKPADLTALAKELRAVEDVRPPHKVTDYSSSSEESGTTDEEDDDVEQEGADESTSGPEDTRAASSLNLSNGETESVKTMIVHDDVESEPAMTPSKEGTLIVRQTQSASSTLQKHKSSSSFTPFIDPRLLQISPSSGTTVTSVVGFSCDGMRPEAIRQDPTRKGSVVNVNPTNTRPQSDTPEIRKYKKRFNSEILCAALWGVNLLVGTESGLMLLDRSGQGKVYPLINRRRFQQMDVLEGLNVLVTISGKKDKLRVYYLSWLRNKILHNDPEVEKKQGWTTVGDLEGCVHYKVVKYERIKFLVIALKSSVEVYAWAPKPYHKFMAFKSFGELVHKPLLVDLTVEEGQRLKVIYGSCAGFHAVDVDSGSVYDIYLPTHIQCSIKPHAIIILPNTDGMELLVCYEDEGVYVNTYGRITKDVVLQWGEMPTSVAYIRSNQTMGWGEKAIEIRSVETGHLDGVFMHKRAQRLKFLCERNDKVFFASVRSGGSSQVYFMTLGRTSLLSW

Sequence of Serine/threonine-protein kinase 10 (Homo sapiens) (O94804 whole entry, looked up): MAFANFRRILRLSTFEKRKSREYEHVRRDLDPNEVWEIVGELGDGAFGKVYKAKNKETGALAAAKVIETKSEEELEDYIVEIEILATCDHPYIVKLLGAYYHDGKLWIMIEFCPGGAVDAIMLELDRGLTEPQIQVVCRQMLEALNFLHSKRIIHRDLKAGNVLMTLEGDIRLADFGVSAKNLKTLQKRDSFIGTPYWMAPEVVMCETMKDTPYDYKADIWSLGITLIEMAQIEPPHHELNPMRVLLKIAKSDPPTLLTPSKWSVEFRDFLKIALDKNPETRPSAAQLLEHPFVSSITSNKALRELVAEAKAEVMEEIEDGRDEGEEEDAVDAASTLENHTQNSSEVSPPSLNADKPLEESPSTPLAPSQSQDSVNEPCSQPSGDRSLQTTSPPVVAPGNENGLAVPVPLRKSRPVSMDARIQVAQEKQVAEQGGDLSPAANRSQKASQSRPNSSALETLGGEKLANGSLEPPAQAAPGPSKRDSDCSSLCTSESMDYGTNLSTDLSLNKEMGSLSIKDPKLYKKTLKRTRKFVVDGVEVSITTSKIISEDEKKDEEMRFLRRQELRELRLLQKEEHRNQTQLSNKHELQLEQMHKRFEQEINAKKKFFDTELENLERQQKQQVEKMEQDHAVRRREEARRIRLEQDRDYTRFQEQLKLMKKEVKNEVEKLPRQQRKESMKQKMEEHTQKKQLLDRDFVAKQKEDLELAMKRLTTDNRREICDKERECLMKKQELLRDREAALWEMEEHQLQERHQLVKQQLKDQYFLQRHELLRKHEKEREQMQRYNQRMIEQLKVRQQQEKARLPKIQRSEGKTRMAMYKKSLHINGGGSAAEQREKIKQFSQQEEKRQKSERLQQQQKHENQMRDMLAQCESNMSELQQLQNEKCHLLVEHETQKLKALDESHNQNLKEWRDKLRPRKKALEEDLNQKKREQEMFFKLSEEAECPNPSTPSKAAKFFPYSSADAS
Sequence of Aurora kinase B (Homo sapiens) (Q96GD4 whole entry): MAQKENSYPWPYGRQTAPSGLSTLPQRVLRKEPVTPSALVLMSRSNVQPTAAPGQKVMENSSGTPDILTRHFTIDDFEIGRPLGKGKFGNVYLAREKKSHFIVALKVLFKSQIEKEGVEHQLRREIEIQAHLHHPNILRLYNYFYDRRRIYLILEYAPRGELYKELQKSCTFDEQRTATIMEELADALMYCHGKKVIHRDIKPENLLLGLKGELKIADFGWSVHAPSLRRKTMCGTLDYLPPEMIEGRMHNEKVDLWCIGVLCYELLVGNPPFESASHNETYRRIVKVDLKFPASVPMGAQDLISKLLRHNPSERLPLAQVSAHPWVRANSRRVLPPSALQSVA

Consider `NS(=O)(=O)c1ccc(N/C=C2\C(=O)Nc3ccc4ncsc4c32)cc1`, for which the inhibition worked out at 80.2% in test [1]; 19.6% in test [2]; 55.2% in test [3]; 22.5% in [4]; 79.2% in [5]; 5.85% in [6]. Further, the inhibition in test [7] worked out at 16.2%; in test [8], 12.8%; in test [9] it was 52.1%; in [10] it was 55.1%.
Consider `NS(=O)(=O)c1ccc(-c2ccc3c(NC(=O)C4CC4)n[nH]c3c2)cc1`, for which the inhibition in [1] worked out at 15.3%; in test [2], 3.22%; in test [3], 0.63%; in test [4] it was 1.15%; in [5], 14.4%; in [6], 4.04%. The inhibition in test [7] was 5.59%; in test [8], -0.26%; in [9], 2.11%; in [10], 3.77%.
For `CCn1c(-c2nonc2N)nc2c(C#CC(C)(C)O)ncc(OCC3CCNCC3)c21`, the inhibition in [1] is 3.09%; in test [2], -0.07%; in test [3] it was 0.45%; in test [4] it was -3.33%; in [6], 3.91%; in [7] it was 13.6%. Moreover, the inhibition in test [8] came out at 1.42%; in test [9], 1.95%; in test [10] it was 4.98%.
`CCn1c(-c2nonc2N)nc2c(C#CC(C)(C)O)ncc(OC[C@@H]3CCCN3)c21`: the inhibition is 1.08% in test [1]; -1.36% in test [2]; 0.87% in [3]; 1.23% in [4]; 1.45% in [5]; -0.11% in test [6]. The inhibition was 5.64% in [7], 2.41% in [8], 3.31% in test [9] and 0.39% in [10].
In the case of `COc1cccc(COc2cc(-n3cnc4ccccc43)sc2C(N)=O)c1`, the inhibition in test [1] is 2.21%; in test [2] it was -1.57%; in test [3], 1.15%; in test [4] it was 1.58%; in [5] it was 3.73%; in test [6], 4.63%. For the same compound, the inhibition in test [7] came out at 39.4%; in [8], 1.4%; in test [9], 7.04%; in test [10] it was 1.37%.
As for `COc1cc(C=NNc2ncnc3c2cnn3Cc2ccccc2)ccc1O`, the inhibition in test [1] was 25.6%; in test [2], 2.52%; in test [3], 34.4%; in [4], 1.25%; in test [5], 10.6%; in test [6] it was -4.65%. Also, the inhibition in test [7] is 5.71%; in test [8], 0.89%; in test [9] it was 4.63%; in test [10] it was -1.52%.
With `Cc1cc(-c2ccco2)cc(C)c1/C=C/c1cncc(-c2nn[nH]n2)c1`, the inhibition in test [1] was 20%; in test [2] it was 0%; in test [3], 3.63%; in test [4], -0.32%; in test [5], 7.33%; in test [6] it was 2.24%. For the same compound, the inhibition in test [7] was 2.3%; in test [8], 1.39%; in [9] it was 1.37%; in [10], 1.07%.
Turning to `COc1cc2c(cc1Nc1nc(Nc3ccsc3C(N)=O)c3cc[nH]c3n1)N(C(=O)CN(C)C)CCC2`, the inhibition in [2] turned out to be 0.75%; in [3] it was 2.92%; in [4], 1.46%; in [5] it was 2.53%; in test [6], 11.4%; in [7], 17.4%. Moreover, the inhibition in [8] amounted to 1.63%; in test [9], 11.8%; in test [10], 9.31%.
For `NC(=O)c1sc(-n2cnc3cc(C(F)(F)F)ccc32)cc1OCc1ccccc1Br`, the inhibition is 2.05% in [1]; -0.8% in [2]; 2.44% in test [3]; 1.36% in test [4]; 4.02% in test [5]; 7.36% in test [6]. Also, the inhibition in test [7] was found to be 34.7%; in [8] it was 1.32%; in test [9] it was 5.29%; in [10], 3.11%.
Regarding `Nc1nonc1-c1nc2cnccc2n1C1CCCCC1`, the inhibition is 5.79% in test [1]; 0.62% in test [2]; 7.52% in test [3]; -0.66% in test [4]; 5.22% in [5]; 0.39% in test [6]. For the same compound, the inhibition in test [7] was found to be 18.4%; in test [8], 3.87%; in test [9], 20.4%; in [10], 6.25%.
Consider `CCn1c(-c2nonc2N)nc2c(C#CC(C)(C)O)nc(O[C@@H](CN)c3ccccc3)cc21`, for which the inhibition was 5.65% in test [1]; 0.38% in test [2]; 6.56% in [3]; -0.63% in test [4]; 1.38% in test [5]; 1.16% in test [6]. Moreover, the inhibition in test [7] amounted to 19.8%; in [8] it was 4.66%; in [9] it was 24.8%; in test [10], 2.87%.
As to `Fc1ccc(-c2ncn(C3CCNCC3)c2-c2ccnc(Oc3ccccc3)n2)cc1`, the inhibition in test [1] is -2.89%; in test [2], -0.82%; in test [3], 1.75%; in [4], -4.42%; in test [5], -1.24%; in test [6] it was 6.38%. The inhibition worked out at 8.33% in [7], 1.61% in [8], 4.65% in test [9] and 1.76% in test [10].
With `COc1cccc(-n2ncc3c(N/N=C/c4ccncc4)ncnc32)c1`, the inhibition in [1] was determined as 73.8%; in test [2] it was 7.94%; in test [3], 43.1%; in [4], 7.33%; in test [5] it was 61.4%; in test [6] it was 5.83%. Further, the inhibition in test [7] stood at 33.5%; in [8] it was 2.12%; in [9], 7.06%; in [10], 20.1%.
Consider `CCn1c(-c2nonc2N)nc2c(C#CCN)ncc(OCCCN)c21`, for which the inhibition was 5.16% in test [1]; 4.99% in [2]; 6.36% in test [3]; 3.54% in [4]; -8.09% in test [5]; 4.42% in [6]. For the same compound, the inhibition is 11.3% in [7], 3.61% in [8], 4.55% in test [9] and 1.78% in test [10].

As a reminder, the inhibition is the change of the read-out against control, counted positive when it falls.

The values above are taken from ChEMBL document CHEMBL1961873, “Compounds: GSK PKIS; Assays: Nanosyn kinase panel” (2012).
